Source: PubChem BioAssay
Rows were chosen to be rich in hits. Some 4.8% of all compounds tested hit in one or more screens of this group.
IL-1B inflam inh: inflammasome signaling inhibition, IL-1 beta readout. THP-1 LPS/ATP IL-1B secretion, AlphaLISA, 16 h; active compounds read low. activity change, % at 57.5 µM. 4.7% of 360,000 active. AID 743279; in the data active = activity change below about -50%; inconclusive = mostly about -30% to -49%; also: % is scaled to controls: 0 for no effect and ±100 for the full control effect
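THP-1 cells pretreated 1 hr with compounds (up to 57.5 uM final), then stimulated with LPS (250 ng/mL final) plus ATP (1.25 mM final); secreted IL-1B measured by AlphaLISA after 16 hr, decreased signal indicating inhibition.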
ATXN2 expr inh: reduces ATXN2 reporter expression in HEK-293 cells. 0.72% of 360,000 active. HEK-293 ATXN2-luciferase reporter, luminescence, 24 h. Potency, µM (highest dose often 57 µM), inactives show at the top dose activity change, negative = inhibition, hits mostly inhibitors; also: potency is read from the fitted curve at half-maximal effect; % is scaled to controls: 0 for no effect and ±100 for the full control effect; nearly all actives have a fitted effect of over 55% in size
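ATXN2-luciferase reporter cells (luciferase flanked by upstream and downstream ATXN2 gene portions) were treated 24 h at 37 °C with compounds at up to 57 uM. SteadyGlo luminescence gave expression; GF-AFC fluorescence gave viability.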
S2 tox: reduces viability in counter-screen for ATXN expression inhibitors. S2 cells (HEK-293 line with an ATXN2-luciferase reporter) viability, CellTiter-Fluor protease fluorescence, 24 h. Potency, µM (highest dose often 56.7 µM), actives largely listed as cytotoxic. 0.49% of 400,000 active. AID 651635; also: potency is read from the fitted curve at half-maximal effect; nearly all actives have a fitted effect of over 40% in size
USP1 inh: blocks the human USP1/UAF1 deubiquitinase complex | O94782 | recombinant USP1/UAF1, Ub-Rhodamine cleavage fluorescence | Potency, µM (titrated, usually from 57.1 µM), without a hit: at the highest dose activity change, negative = inhibition, most hits filed as inhibitors | 0.23% of 390,000 active | AID 743255; also: potency is read from the fitted curve at half-maximal effect; % is scaled to controls: 0 for no effect and ±100 for the full control effect; nearly all actives have a fitted effect of over 60% in size
Target sequence (O94782 whole entry, looked up): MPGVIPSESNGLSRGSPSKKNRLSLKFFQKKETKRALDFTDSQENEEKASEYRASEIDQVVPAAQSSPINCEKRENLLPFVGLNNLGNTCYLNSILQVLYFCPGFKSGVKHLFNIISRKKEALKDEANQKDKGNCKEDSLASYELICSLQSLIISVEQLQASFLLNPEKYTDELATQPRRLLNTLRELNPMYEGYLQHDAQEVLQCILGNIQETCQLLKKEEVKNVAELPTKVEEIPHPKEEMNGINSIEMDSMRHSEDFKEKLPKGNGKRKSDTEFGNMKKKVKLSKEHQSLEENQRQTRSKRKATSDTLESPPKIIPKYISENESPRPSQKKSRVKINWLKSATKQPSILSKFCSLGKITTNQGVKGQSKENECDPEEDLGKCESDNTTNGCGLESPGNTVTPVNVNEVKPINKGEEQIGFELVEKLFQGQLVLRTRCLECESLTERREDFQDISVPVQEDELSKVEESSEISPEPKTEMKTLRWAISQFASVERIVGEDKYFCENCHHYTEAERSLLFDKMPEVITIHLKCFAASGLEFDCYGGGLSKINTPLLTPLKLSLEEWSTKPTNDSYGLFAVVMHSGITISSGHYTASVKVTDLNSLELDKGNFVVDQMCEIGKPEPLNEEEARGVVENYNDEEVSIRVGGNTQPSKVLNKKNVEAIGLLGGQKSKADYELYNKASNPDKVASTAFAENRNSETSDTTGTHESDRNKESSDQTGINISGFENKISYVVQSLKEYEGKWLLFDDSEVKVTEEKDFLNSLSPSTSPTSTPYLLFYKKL
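Step one: compound is pinned into 1nM USP1/UAF1 in HEPES pH 7.8 buffer with TCEP. Step two: 15 min room-temperature incubation. Step three: Ub-Rho (150nM final) starts cleavage, tracked by fluorescence over six one-minute reads.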
USP2a inh: blocks human ubiquitin-specific protease USP2a. USP2 core, Ub-CHOP2 coupled fluorogenic reporter, 485/531. Potency, µM (series often up to 38.3 µM), for the others: at the highest dose activity change, negative = inhibition, hits mostly inhibitors. 0.01% of 330,000 active;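 also: potency is read from the fitted curve at half-maximal effect; plate controls were DMSO wells for no effect and full inhibition by NEM control for full effect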
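Cell-free coupled assay: 10nM USP2 core preincubated 30min RT with compound in Tris-HCl pH 8.0/CaCl2/CHAPS buffer, then 25nM Ub-CHOP2 and 25nM reporter substrate; fluorescence (Ex 485/Em 531) read after 60min RT, normalized to NEM inhibition, concentration-response curves fitted.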
Active calls of the source: *; i = inactive; ? = inconclusive; . = no result given; [ ] = dose if it differs, or a comment. Unless noted, calls follow the shape of the dose curve; as a rule, active = well fitted curve in the direction sought with a large enough effect; inconclusive = small, poorly fitted or top-dose-only effect, or another doubt; inactive = no such curve, though single readings can be large; an effect the other way counts as inactive or inconclusive.

SMILES | IL-1B inflam inh | ATXN2 expr inh | S2 tox | USP1 inh | USP2a inh
COc1ccc(C(=O)Nc2ccc3c(c2)OCCO3)c(OC)c1 | -5 | . | ? | -18% | .
COCc1cc(C)nc2c1C(=O)NC(c1ccc(F)cc1)N2Cc1ccccc1 (centres undefined) | . | 5% | i | ? | .
Cc1ccc(NC(=O)CCN2CCN(C/C=C/c3ccccc3)CC2)cc1C | -53* | -16% | i | -3% | -1%
CCCCCCOc1ccc(NC(=O)CC2C(=O)N(CC)C(=S)N2Cc2ccco2)cc1 (centres undefined) | -101* | 4% | ? | -26% | 3%
Cc1cc(Sc2ncnc(N)c2[N+](=O)[O-])ncn1 | -100* | ? | ? | -13% | -1%
Cc1cc(Sc2nc(N)ncc2[N+](=O)[O-])ncn1 | -109* | -7%[11.3 µM] | i | -15% | 3%
CCOC(=O)C1=C(C)n2c(s/c(=C/c3cccc([N+](=O)[O-])c3)c2=O)=NC1c1ccc(O)c(OC)c1 (centres undefined) | -78* | ? | ? | -10% | 3%
COc1ccc(CNC(=O)N2[C@H]3CC[C@@H]2C=C(c2ccc(F)cc2OCc2ccccc2)C3)cc1OC | -14 | 64% | ? | 0% | .
C[C@H]1C(=O)N(C)CCN1C(=O)c1ccc(OC2CCN(CCc3ccccc3)CC2)cc1 | -7 | . | i | 0% | .
CN(C)c1ccc(-c2nc3ccccc3n2C)cc1 | -66* | ? | i | -22% | 1%
OCc1ccccc1O | . | 16% | i | . | .
OCC1(CCCc2ccccc2)CCN(C2CCC2)CC1 | -54* | -9% | i | 2% | 1%
CCCS(=O)(=O)NC(=O)C1(C)CCCN(C(=O)c2c(F)cccc2F)C1 (centres undefined) | -4 | 6% | i | . | .
CCC(C)NCCOc1ccc(C(C)(C)c2ccccc2)cc1 (centres undefined) | -66* | -31% | ? | -6% | 3%
O=C(Nc1cccc(NC(=O)c2ccccc2Cl)c1)c1ccc(F)cc1 | -12 | ? | i | -1% | 1%
NC(=O)Cn1c(=O)n(-c2ccccc2)c(=O)c2oc3ccccc3c21 | -50* | -12% | i | -15% | 2%
OCCNc1nc(-c2cccnc2)nc2ccccc12 | -21 | -13% | i | -8% | 0%
CN(CCNC(=O)c1cc2c(=O)n(C)c3ccccc3c2n1C)Cc1ccccc1 | ? | -36% | i | -18% | 1%
Cc1cc(Br)cc2c1N(C)C(=O)C2(c1ccc(O)cc1)c1ccc(O)cc1 | 5 | . | ? | -16% | .
Cc1ccc(S(=O)(=O)N[C@H](C(=O)OCC(=O)NC(=O)C2CCCCC2)C(C)C)cc1 | 16 | 2% | i | -19% | -1%
NC1=NC[C@H](c2ccccc2)N1CC1CCCCC1 | -54* | 2% | i | 5% | .
CCCCCCNC(=O)Nc1ccccc1 | -13 | 39% | i | -2% | -1%
OCc1ccccc1SSc1ccccc1CO | -99* | ? | ? | ? | .
Cn1cc(/C=C/c2cc[n+](C)cc2)c2cc(Cl)ccc21 | -60* | ? | i | -18% | ?
Cc1csc2ncnc(N3CCN(C(=S)Nc4ccc(F)cc4F)CC3)c12 | -13 | ? | ? | -24% | 0%
Cc1ccc(C(=O)N(Cc2cc3cc4c(cc3nc2N2CCOCC2)CCC4)CC2CCCO2)s1 (centres undefined) | . | . | i | . | .
CCn1ccnc1CN(C)Cc1cn(-c2ccccc2)nc1-c1ccc(OC)cc1F | -74* | -10% | i | -8% | -1%
NC(CO)c1csc(Nc2ccc(C(=O)c3ccccc3)cc2)n1 (centres undefined) | ? | 14% | i | . | .
Cn1c(Cl)cnc1C1CC(=O)c2cc(Cl)ccc2O1 (centres undefined) | -95* | ? | . | -20% | 2%
O=C(O)CCCN1C(=O)/C(=C\c2ccc(-c3nc4ccccc4s3)o2)SC1=S | 19 | 2% | i | ? | 0%
